Results filed as inconclusive are left out. A number with no mark means an inactive call. Calls of active or inactive are those of the source. Calls follow the shape of the full dose curve.
Assay: cAMP Responsive Elements (CRE) small molecule agonists, cell-based qHTS assay (AID 1963590)
Details: CRE-bla HEK293T, beta-lactamase FRET ratio, 3 h; series mostly up to 92.4 µM; activation: at the top concentration
Text: U.S. Tox21 Program National Center for Advancing Translational Sciences [NCATS] Division of Preclinical Innovation [DPI] U.S. Environmental Protection Agency [EPA] National Institutes of Environmental Health Sciences [NIEHS] National Toxicology Program [NTP] U.S. Food and Drug Administration [FDA] Tox21 Assay Overview: CREB (cyclic-AMP Responsive Element Binding Protein) is a cellular transcription factor. It binds to certain DNA sequences called cAMP Responsive Elements (CRE) and regulates the transcription of the genes. […] This cell line can be used to find agonists/antagonists of the cyclic AMP signaling pathway. The activation of the report gene under culture conditions can be detected by fluorescence intensity. This cell line has been used to screen the Tox21 10K compound library to identify agonists that induce oxidative stress.
Tox21 Assay Protocol Summary: CRE-bla Hek 293T cells were suspended in assay medium (DMEM containing 10% dialyzed FBS, 0.1 mM NEAA, 1 mM sodium pyruvate and 25 mM HEPES) and dispensed at 2,000 cells/5 uL /well into 1536-well black wall/clear bottom plates using a Multidrop Combi (ThermoFisher Scientific, Waltham, MA) dispenser. After the assay plates were incubated at 37 C/5% CO2 for 18 hrs, 23 nL of compounds dissolved in DMSO, positive controls or DMSO only was transferred to the assay plate by a pintool workstation (Kalypsys, San Diego, CA). After the plates were incubated at 37 C/5% CO2 for 3 hrs, 1 uL of LiveBLAzer B/G FRET substrate (Invitrogen, Carlsbad, CA) was added to each well using Bioraptr Flying Reagent Dispenser (FRD, Aurora Discovery, San Diego, CA). The plates were incubated at room temperature for 2 h.
% is scaled to controls: 0 for no effect and ±100 for the full control effect.

SMILES | activation | Potency
COc1cc(C(C)=O)ccc1OCCCN1CCC(c2noc3cc(F)ccc23)CC1 | 6.74% [at 42.5 µM] | –
CN1CCC(N(Cc2cccs2)c2ccccc2)CC1 | 3.23% [at 42.5 µM] | –
Cc1cc(NS(=O)(=O)c2ccc(N)cc2)no1 | – | inactive
CC(=O)[O][Al] | 1.47% | –
S=C(S)NCCNC(=S)S | -0.0634% | –
COc1cc([C@@H]2c3cc4c(cc3[C@@H](O[C@@H]3O[C@@H]5CO[C@@H](C)O[C@H]5[C@H](O)[C@H]3O)[C@H]3COC(=O)[C@H]23)OCO4)cc(OC)c1O | 5.25% | –
CC(CC(=O)Cl)CC(C)(C)C (stereo not given) | 0.458% | –
C[C@H](CS)C(=O)N1CCC[C@H]1C(=O)O | -0.521% [at 42.5 µM] | –
CNC(C)=O | -0.298% | –
COc1cccc2sc(N)nc12 | -0.146% | –
NC(CSCC(=O)O)C(=O)O (stereo not given) | -0.367% [at 42.5 µM] | –
CN1CCN(C2=Nc3cc(Cl)ccc3Nc3ccccc32)CC1 | 1.73% [at 42.5 µM] | –
CC(C)(CO)[C@@H](O)C(=O)NCCCO | -1.12% [at 42.5 µM] | –
COc1ccc2c(c1)c(CC(=O)OC/C=C(\C)CC/C=C(\C)CCC=C(C)C)c(C)n2C(=O)c1ccc(Cl)cc1 | 0.78% [at 42.5 µM] | –
CC/C=C\CCCCCO | 0.0265% | –
OCC1CC=CCC1 (stereo not given) | 0.339% | –
[Ca+2] | 1.08% | –
BrCc1cccc(Oc2ccccc2)c1 | 5.68% | –
C=CCCCCCCCCCCCCCC | -0.128% [at 19 µM] | –
C[C@]12CCC(=O)C=C1CC[C@H]1[C@@H]3CC[C@](O)(C(=O)CO)[C@@]3(C)C[C@H](O)[C@@]12F | 7.23% [at 42.5 µM] | –

SMILES | activation | Potency
CCCCCCCCC(CCCCCC)C(=O)O (stereo not given) | 0.0659% | –
CN1[C@@H]2CC[C@@H]1CC(OC(=O)C(CO)c1ccccc1)C2 (stereo not given in full) | -0.771% [at 42.5 µM] | –
CS(C)=O | -0.431% | –
CC(C)(C)C(=O)c1ccccc1 | -0.305% | –
CC(C)CCOC(=O)/C=C/c1ccccc1 | -0.265% | –
CN(C)c1ccncc1 | 0.033% | –
O=C(O)COCCN1CCN(C(c2ccccc2)c2ccc(Cl)cc2)CC1 (stereo not given) | – | inactive
C=CC(C)(CCC=C(C)C)OC(=O)CC(C)C (stereo not given) | 0.226% | –
NCCc1cnc[nH]1 | 6.84% [at 42.5 µM] | –
CCCCCC[C@@H](O)C/C=C\CCCCCCCC(=O)OC | -0.531% | –
CC(=O)CC(=O)Nc1ccc(S(=O)(=O)O)cc1 | -0.0361% | –
COC(=O)CC(=O)C(C)(C)C | -0.801% | –
CC(=O)Nc1cccc(N)c1 | 0.0341% | –
O=C(O)COC(=O)Cc1ccccc1Nc1c(Cl)cccc1Cl | 1.34% [at 42.5 µM] | –
CC1CCC(=O)C1=O (stereo not given) | -0.0971% | –
Cc1ccc(N)cc1S(=O)(=O)O | -0.0899% | –
CC1=CCC(C(C)C)C=C1 (stereo not given) | -1.84% | –
NC1=NCC2c3ccccc3Cc3ccccc3N12 (stereo not given) | 1.3% [at 42.5 µM] | –
CCC(=O)OCCC(C)CCC=C(C)C (stereo not given) | -0.595% | –
C=Cc1ccncc1 | 0.252% | –
